About 83,000 compounds went through this panel and 20% of them were active in at least one assay; those are over-represented in the sample as a whole.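 48-hour exposure, single concentration, 96-well plates; percent growth endpoint where 0 means no net growth. Active: below 10.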 Unmarked numbers belong to inactive results. Calls of active or inactive are those of the source.
Legend:
Assay in all cases: NCI-60 one-dose screen, 48 h (100 = growth as untreated, 0 = no growth, -100 = all killed)
Settings in all cases: 10 µM
NCI-H23 lung = test system: NCI-H23 lung
NCI-H226 lung = test system: NCI-H226 lung
NCI-H322M lung = test system: NCI-H322M lung
HOP-62 NSCLC = test system: HOP-62 NSCLC
NCI-H460 lung = test system: NCI-H460 lung
NCI-H522 lung = test system: NCI-H522 lung
786-0 renal = test system: 786-0 renal
COLO 205 colon = test system: COLO 205 colon
DU-145 prostate = test system: DU-145 prostate
K-562 leukemia = test system: K-562 leukemia
MALME-3M melanoma = test system: MALME-3M melanoma
MDA-MB-231 breast = test system: MDA-MB-231 breast
RXF 393 renal = test system: RXF 393 renal
SF-268 CNS = test system: SF-268 CNS
SF-295 CNS = test system: SF-295 CNS
SF-539 CNS = test system: SF-539 CNS
UACC-257 melanoma = test system: UACC-257 melanoma
M14 melanoma = test system: M14 melanoma
HCT-15 colon = test system: HCT-15 colon
A549/ATCC NSCLC = test system: A549/ATCC NSCLC

SMILES	growth (NCI-H23 lung)	growth (NCI-H226 lung)	growth (NCI-H322M lung)	growth (HOP-62 NSCLC)	growth (NCI-H460 lung)	growth (NCI-H522 lung)	growth (786-0 renal)	growth (COLO 205 colon)	growth (DU-145 prostate)	growth (K-562 leukemia)	growth (MALME-3M melanoma)	growth (MDA-MB-231 breast)	growth (RXF 393 renal)	growth (SF-268 CNS)	growth (SF-295 CNS)	growth (SF-539 CNS)	growth (UACC-257 melanoma)	growth (M14 melanoma)	growth (HCT-15 colon) [%]	growth (A549/ATCC NSCLC) [%]
O=C(Nc1cccc(-n2cc(-c3ccncc3)c(-c3cc(O)cc(Cl)c3)n2)c1)c1cc(C(F)(F)F)cc(C(F)(F)F)c1	42.7%	96%	74.1%	58.3%	19.9%	17.8%	55.1%	38.7%	62.1%	20.4%	61.7%	-34.6% (active)	-10.3% (active)	69.4%	15%	75.5%	71%	24.5%	30.1	–
COc1cc(NC(=O)CSc2nc3ccccc3c(=O)n2CCc2ccccc2)cc(OC)c1OC	26.6%	-0.963% (active)	27.7%	9.57% (active)	-30.2% (active)	-23.9% (active)	-80.1% (active)	29.9%	45.9%	–	–	-17% (active)	–	13.9%	51.6%	-50% (active)	39.2%	41.9%	89	24.9
CSc1cc(SC)ncn1	120%	107%	105%	108%	119%	100%	103%	104%	115%	96.6%	–	95.7%	124%	112%	102%	98.1%	104%	112%	98.2	–
COc1ccc([N+](=O)[O-])c(C(=O)O)c1	105%	95%	93.4%	100%	106%	73.4%	101%	102%	112%	88.6%	105%	121%	98.3%	102%	88.7%	98.7%	110%	100%	98.5	–
CS(=O)(=O)Nc1ccc(Nc2c3ccccc3nc3cc(N)ccc23)cc1	20.5%	-13.9% (active)	42%	11.9%	1.01% (active)	-11.5% (active)	2.37% (active)	51.9%	16.9%	22.7%	-32.7% (active)	85.8%	64.2%	13%	-23.3% (active)	2.88% (active)	0.44% (active)	7.54% (active)	73.6	–
Cc1ccc(-c2nc(/C=C3/C(=O)N(C)c4ccc(F)cc43)c3ccccn23)cc1	86.5%	106%	103%	77.9%	96.7%	60.5%	107%	120%	99.3%	107%	–	76.5%	97.9%	92.1%	71.3%	94.6%	106%	99.5%	93	–
Cc1cs/c(=N\NC(=O)c2cc(-c3cc4ccccc4o3)nn2-c2ccccc2)n1-c1ccccc1	85.9%	91.3%	93.5%	97.9%	97.1%	86.4%	91.4%	98.3%	–	94.2%	99.5%	84%	–	92.5%	85%	106%	–	95.8%	96.6	88.4
CN(C)C(=S)N/N=C\C=N/NC(=S)N(C)C	62.6%	76.9%	48.9%	92.9%	23.7%	1.5% (active)	85.3%	-1.67% (active)	37.4%	1.44% (active)	58.5%	37.3%	55.4%	84.6%	68.8%	84.6%	33.4%	47.9%	31.5	–
N#CCCN1C/C(=C/c2ccc(Cl)cc2)C(=O)/C(=C/c2ccc(Cl)cc2)C1	-29.9% (active)	-56.8% (active)	-22.1% (active)	-58% (active)	-49.9% (active)	-82.2% (active)	-70.5% (active)	-84.3% (active)	-30.7% (active)	3.1% (active)	-52.8% (active)	-18.5% (active)	-94.3% (active)	-38.6% (active)	-22.3% (active)	-50% (active)	-53.4% (active)	-44.1% (active)	–	–

Reference: PubChem BioAssay (NCI)
